Bioassay records as filed in PubChem BioAssay.
Compounds with a hit are over-represented: about 21% of the library has one in this group of screens.
Pf growth 96h: Primary qHTS for delayed death inhibitors of the malarial parasite plastid, 96 hour incubation. P. falciparum luciferase reporter growth, 96 h. Potency, µM (titrated, usually from 28.7 µM), inactives show at the highest dose activity change, negative = inhibition, most hits filed as inhibitors. 320,000 compounds, 6.9% hits; further: potency means the concentration at half of the fitted maximal effect; on the % scale 0 is the no-effect control and ±100 the full control effect
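Cell-based qHTS: luciferase-tagged P. falciparum in erythrocytes (2% hematocrit, 0.05% parasitemia final) incubated with compounds for 96 hours, 37 C, 5% CO2; luciferase detection reagent then added and luminescence measured.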
Shiga inhibitor: A qHTS for Small Molecule Inhibitors of Shiga Toxin | Vero cells, Shiga toxin protein synthesis inhibition reporter | inhibition, % at 38.7 µM | 290,000 compounds, 9.2% hits; in the data active means inhibition mostly above about 28%, no sharp cut-off; inactive means mostly below about 43%; further: 0% is about no effect
NS1 inh: qHTS Assay for Inhibitors of Influenza NS1 Protein Function; Potency, µM (top dose mostly 46.1 µM), for the others: at the top dose activity, positive = more growth; 270,000 compounds, 0.4% hits; AID 2326, 2010; calls by dose curve; further: potency means the concentration at half of the fitted maximal effect; actives are rising curves; nearly all actives have a fitted effect of over 50% in size
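In this qHTS, NS1 from influenza A is expressed in budding yeast, where it slows growth. Cells are switched from glucose to 2% galactose medium (pH 6.0, -URA), treated with compound, and growth recovery is read at OD600.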
Sm TGR inh: qHTS Assay for the Inhibitors of Schistosoma Mansoni Peroxiredoxins; Schistosoma mansoni thioredoxin glutathione reductase (TGR), Q962Y6; purified TGR, DTNB reduction, TNB absorbance 405 nm; Potency, µM (titrated, usually from 114 µM), for inactives: at the highest dose activity change, negative = inhibition, most hits filed as inhibitors; 360,000 compounds, 3% hits; AID 485364, 2010; further: potency means the concentration at half of the fitted maximal effect; on the % scale 0 is the no-effect control and ±100 the full control effect; nearly all actives have a fitted effect of over 60% in size
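Kinetic colorimetric format: TGR-catalysed, NADPH-driven DTNB reduction monitored via TNB absorbance. Enzyme dispensed at 20 nM; compound exposure 15 min at room temperature before reaction start.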
Cycloheximide cs: Cycloheximide Counterscreen for Small Molecule Inhibitors of Shiga Toxin | cell reporter, cycloheximide protein synthesis inhibition counterscreen | max response, % | 300,000 compounds, 12% hits; in the data active means max response mostly above about 13%, no sharp cut-off; inactive means mostly below about 14%; further: read at 38.3 µM for the half of the compounds with a filed dose; 0% is about no effect
Pf growth 48h: Primary qHTS for delayed death inhibitors of the malarial parasite plastid, 48 hour incubation | AID 504832, 2011 | Potency, µM (series often up to 28.7 µM), for the others: at the highest dose activity change, negative = inhibition, most hits filed as inhibitors | P. falciparum luciferase growth in erythrocytes, 48 h | 310,000 compounds, 5.9% hits; further: potency means the concentration at half of the fitted maximal effect; on the % scale 0 is the no-effect control and ±100 the full control effect
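Cell-based growth assay: transgenic P. falciparum expressing firefly luciferase, cultured in red cells within RPMI 1640 containing 0.5% w/v Albumax, 24 mM bicarbonate and gentamycin. A drop in luciferase activity indicates inhibition.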
Active calls of the source: *; [ ] = remark or other dose. Unless noted, the call rests on the fitted dose curve; in most records, active means well fitted curve in the direction sought with a large enough effect; inconclusive means small, poorly fitted or top-dose-only effect, or another doubt; inactive means no such curve, though single readings can be large; an effect the other way counts as inactive or inconclusive.

`CCOC(=O)Nc1nc(-c2ccccc2)c(C)s1` gave NS1 inh -13%.
Cc1ccc(C(=O)N2CCN(c3ccccc3O)CC2)cc1S(=O)(=O)N1CCCCC1 was read as Pf growth 96h -103%, Sm TGR inh -4% and Pf growth 48h 13µM*.
Screening CN(C)CC(=O)c1ccc(-c2ccccc2)cc1 returned Pf growth 96h 10%, Shiga inhibitor 99, NS1 inh -110%, Sm TGR inh inconclusive, Cycloheximide cs 24* and Pf growth 48h 18%.
`Cc1nc(SCC(=O)c2ccccc2)c(C#N)c(-c2ccco2)c1C(=O)NCc1ccco1` gave Pf growth 96h inconclusive, Shiga inhibitor 33, NS1 inh 27%, Sm TGR inh inconclusive, Cycloheximide cs 13 and Pf growth 48h 9.3µM*.
`Cc1ccc(Cl)cc1N1CCN(C(=O)Cn2ncc3c([nH]c4ccccc43)c2=O)CC1` gave Sm TGR inh 2%.
`CCCCc1cc(=O)oc2cc(C)c(CN3CCCC3)c(O)c12` gave Pf growth 96h 105%, Shiga inhibitor 17, NS1 inh -3%, Sm TGR inh -6%, Cycloheximide cs -2 and Pf growth 48h 4.1µM*.
Screening CC1(c2ccc([N+](=O)[O-])cc2)Nc2ccccc2S1 (centres undefined) returned Pf growth 96h 0%, Shiga inhibitor 65*, NS1 inh 4%, Sm TGR inh 0%, Cycloheximide cs 33* and Pf growth 48h -6%[0.00184 µM].
`CSc1cccc(NC(=O)CN(C)S(=O)(=O)c2ccccc2)c1` gave Pf growth 96h inconclusive, Shiga inhibitor 18, NS1 inh -5%, Sm TGR inh 2%, Cycloheximide cs 18* and Pf growth 48h 20%.
Cc1cccc(S(=O)(=O)c2cn(Cc3ccccc3)c3cc(N4CCC(C)CC4)c(F)cc3c2=O)c1 was read as Shiga inhibitor -6, Sm TGR inh -2% and Cycloheximide cs -1.
For COc1ccc(NC(=O)NCc2ccco2)cc1OC the results were Pf growth 96h -2%, Shiga inhibitor 20, NS1 inh -5%, Cycloheximide cs -2 and Pf growth 48h -11%.
CCOC(=O)CNC(=O)Cn1cnc2c(nnn2-c2cccc(OC)c2)c1=O was read as Pf growth 96h 13%, Shiga inhibitor 1, NS1 inh -8%, Sm TGR inh -1%, Cycloheximide cs -2 and Pf growth 48h -6%.
`Cc1cccc(OCC(=O)Nc2ccc(Cl)c(-c3nc4ncccc4o3)c2)c1C` gave Sm TGR inh 7%.
For COC(=O)COc1ccc(C(=O)OC)cc1 the results were Pf growth 96h -18%, Shiga inhibitor -8, NS1 inh -63%, Sm TGR inh -16%, Cycloheximide cs -3 and Pf growth 48h 11%.
CC[N+](CC)(CC)CCCOC(=O)C(O)(c1ccccc1)C1CCCCC1 (centres undefined) was read as Shiga inhibitor -23, NS1 inh 1%, Sm TGR inh 3%, Cycloheximide cs -5 and Pf growth 48h 2.9µM*.
C#CCNC(=O)C1=C[C@@H](C2CCCCC2)[C@H](CCCO)[C@@H](OCC)O1 was read as Pf growth 96h inconclusive, Shiga inhibitor -17, NS1 inh 4%, Sm TGR inh 40µM*, Cycloheximide cs 0 and Pf growth 48h inconclusive.
`CCOC(=O)c1cc(S(=O)(=O)Nc2ccc(Br)c(C)c2)[nH]n1` gave Sm TGR inh 20%.
For Cc1ccc2occ(CN3CC4CC(C3)c3cccc(=O)n3C4)c(=O)c2c1 (centres undefined) the results were Pf growth 96h -10%, Shiga inhibitor 18, NS1 inh -1%, Sm TGR inh inconclusive, Cycloheximide cs -2 and Pf growth 48h 11%.
Screening CCCNC(=O)c1c(N)n(CC2CCCO2)c2nc3ccccc3nc12 (centres undefined) returned Pf growth 96h inconclusive, Shiga inhibitor -11, NS1 inh -121%, Sm TGR inh -17%, Cycloheximide cs 12 and Pf growth 48h -55%.
Cn1c2ccccc2c(=O)c2c(=O)n(C3CCCCC3)c(-c3cccs3)nc21 was read as Shiga inhibitor 25, NS1 inh 11%, Sm TGR inh 0%, Cycloheximide cs 2 and Pf growth 48h 6.6µM*.
C=CCNC(=O)/C(C#N)=C/c1ccc(SC)cc1 was read as Pf growth 96h 30%, Shiga inhibitor 81*, Sm TGR inh 3%, Cycloheximide cs 52* and Pf growth 48h 10%.
For CCOc1cccc(Nc2ccc([N+](=O)[O-])cn2)c1 the results were Pf growth 96h -17%, NS1 inh -39%, Sm TGR inh 4%, Cycloheximide cs 29* and Pf growth 48h 73%.
Screening CC(C)Nc1nc(Cl)nc(N(C#N)CN2C(=O)c3ccccc3S2(=O)=O)n1 returned Pf growth 96h 17%, Shiga inhibitor -1, NS1 inh 0%, Sm TGR inh 20µM*, Cycloheximide cs 7 and Pf growth 48h 12%.
Screening CCOC(=O)/C=C/C(=O)OCC(=O)Nc1cccc(Br)c1 returned Pf growth 96h 22%, Shiga inhibitor -2, Sm TGR inh 18µM*, Cycloheximide cs 19 and Pf growth 48h 21%.
Screening CCOC(C[n+]1c(-c2ccccc2)cc(C)cc1-c1ccccc1)OCC returned Pf growth 96h 1.5µM*, Sm TGR inh 1% and Pf growth 48h 1.5µM*.
`COc1ccc(NC(=S)N2CCC(c3ccc(C)cc3)C2)cc1` (centres undefined) gave Pf growth 96h 18%, Shiga inhibitor 41, NS1 inh -1%, Sm TGR inh 0%, Cycloheximide cs 14* and Pf growth 48h 32%.
